According to PubChem BioAssay:
“And” between values parts separate entries of the source, which are not always exact repeats. Equal entries are not always repeated. Inconclusive results are not listed. The source made the active and inactive calls. Cut-off read from the data, not from the text of the source, unless noted: active = inhibition above about 80%; inactive = the rest.

Columns and labels:
[1] = viability loss with induced miR-34 in A549 – imaging, A549 dox-inducible miR-34, nuclei and caspase counts, primary screen (AID 1347080;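 active = compounds whose cell count with miR-34 switched on is under 0.7 times the count with it off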); settings: A549 miR-34 inducible, Hoechst nuclei count, 48 h
[2] = galactose survival enhancers in mitochondrial complex I cybrids – cell-based, galactose medium, ATP luminescence, primary screen (AID 1645843;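 active = z-score of at least 1.8 in each of two replicates, scored against plate mean and spread of sample wells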;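 note: positive z means more ATP and so rescue of galactose-driven cybrid death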); settings: complex I mutant cybrid cells, 72 h, stronger effect = higher value
[3] = growth inhibition, single agent or in combination, cell-based, chromothripsis tumors, cisplatin or BGB combos (AID 1671449); settings: LFS_MB_P medulloblastoma cells;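 note: cells exposed for 96 hours; 0% = vehicle DMSO and 100% = killing by high DMSO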
[4] = growth inhibition, single agent and combos, cell-based, chromothripsis tumors, cisplatin or BGB combos (AID 1671450); settings: HDN33 neuroblastoma cells, stronger effect = higher value;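 note: cells exposed to compound for four days; 0% = vehicle DMSO and 100% = cell killing by high DMSO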
[5] = growth inhibition, single agents and combos, ICB984, cell-based, cisplatin or BGB combos, synergistic combos for chromothripsis tumors (AID 1671451; call rule not given here;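 note: cells exposed for 96 hours before readout; 0% = vehicle DMSO and 100% = killing by high DMSO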); settings: ICB984 medulloblastoma cells, drug combinations, stronger effect = higher value
[6] = growth inhibition, single agents and combos, LFS_MB_1R, cell-based, cisplatin or BGB combos, synergistic combos for chromothripsis tumors (AID 1671452); settings: LFS_MB_1R medulloblastoma cells, stronger effect = higher value;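 note: cells exposed for 96 hours before readout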
[7] = growth inhibition, single agents and combos, HTB85, cell-based, BGB or cisplatin IC20 combos, synergistic combos for chromothripsis tumors (AID 1671453); settings: HTB85 osteosarcoma cells, drug combinations, stronger effect = higher value;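 note: cells exposed for 96 hours before readout; 0% = vehicle DMSO and 100% = high DMSO killing control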
[8] = growth inhibition, single agents and combos, CRL2098, cell-based, BGB or cisplatin IC20 combos, synergistic combos for chromothripsis tumors (AID 1671454); settings: CRL2098 osteosarcoma cells, drug combinations, stronger effect = higher value;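 note: cells exposed for 96 h before readout; 0% = vehicle DMSO and 100% = killing by high DMSO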
[9] = growth inhibition, single agents and combos, HD-MB03, cell-based, BGB or cisplatin IC20 combos, synergistic combos for chromothripsis tumors (AID 1671455; in the data active = inhibition above about 83%;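 note: 0% = vehicle DMSO and 100% = high DMSO as cytotoxic control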); settings: HD-MB03 medulloblastoma cells, stronger effect = higher value
[10] = growth inhibition, single agents and combos, UWB1.289, cell-based, BGB or cisplatin combos, synergistic combos for chromothripsis tumors (AID 1671456); settings: UWB1.289 ovarian carcinoma cells, stronger effect = higher value;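 note: cells exposed to compound for four days; 0% = vehicle DMSO and 100% = killing by high DMSO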
[11] = growth inhibition, single agents and combos, LFS_MB_2R, cell-based, cisplatin combos, synergistic combos for chromothripsis tumors (AID 1671457); settings: LFS_MB_2R medulloblastoma cells, stronger effect = higher value;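 note: cells exposed to compound for four days before readout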
[12] = growth inhibition, MDA-MB-436, cell-based, BGB or cisplatin combos, synergistic combos for chromothripsis tumors (AID 1671458; call rule not given here;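 note: cells exposed for 96 hours; 0% = vehicle DMSO and 100% = killing by high DMSO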); settings: MDA-MB-436 breast carcinoma growth inhibition, drug combinations, stronger effect = higher value
[13] = UWB1.289_BRCA1 ovarian cancer growth, cell-based, BGB or cisplatin combinations (AID 1671459); settings: UWB1.289 BRCA1 ovarian carcinoma, drug combinations, stronger effect = higher value
[14] = drug combination toxicity in non-malignant astrocytes – cell-based, BGB or cisplatin IC20 combos, cytotoxicity control for chromothriptic childhood tumor combination screen (AID 1671460); settings: Human astrocytes, viability inhibition, drug combinations, at 0.5 µM, stronger effect = higher value;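 note: cells exposed to compounds for 96 hours before viability readout; 0% = vehicle and 100% = killing control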
[15] = BT084 cell growth, single and combined drugs, ICGC_MB145, cisplatin and BGB IC40 combos (AID 1671461); settings: BT084 medulloblastoma cells, drug combinations, stronger effect = higher value;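 note: cells exposed to drugs for 96 hours; 0% = vehicle DMSO and 100% = high DMSO full killing control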
[16] = RCMB18 cell growth, single agent and combined, cisplatin and BGB IC40 combos (AID 1671462); settings: RCMB18 medulloblastoma cells, stronger effect = higher value;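 note: cells exposed to compound for four days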
[17] = CRL1545 cell growth, single agent and combined, cisplatin and BGB IC20 combos (AID 1671464); settings: CRL1545 osteosarcoma cells, stronger effect = higher value;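 note: cells exposed to compound for 96 hours before readout; 0% = vehicle DMSO and 100% = high DMSO killing control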
[18] = molecular target: ATP-dependent translocase ABCB1 (Homo sapiens) (UniProt P08183); experiment: P-glycoprotein substrate transport blockade – cell-based (AID 377; in the data active = fluorescence slope change above about 50%); settings: MDR1-expressing cells, fluorescent substrate accumulation slope; stronger effect = higher value; concentration not given here
Sequence of ATP-dependent translocase ABCB1 (Homo sapiens) (P08183 whole entry, looked up): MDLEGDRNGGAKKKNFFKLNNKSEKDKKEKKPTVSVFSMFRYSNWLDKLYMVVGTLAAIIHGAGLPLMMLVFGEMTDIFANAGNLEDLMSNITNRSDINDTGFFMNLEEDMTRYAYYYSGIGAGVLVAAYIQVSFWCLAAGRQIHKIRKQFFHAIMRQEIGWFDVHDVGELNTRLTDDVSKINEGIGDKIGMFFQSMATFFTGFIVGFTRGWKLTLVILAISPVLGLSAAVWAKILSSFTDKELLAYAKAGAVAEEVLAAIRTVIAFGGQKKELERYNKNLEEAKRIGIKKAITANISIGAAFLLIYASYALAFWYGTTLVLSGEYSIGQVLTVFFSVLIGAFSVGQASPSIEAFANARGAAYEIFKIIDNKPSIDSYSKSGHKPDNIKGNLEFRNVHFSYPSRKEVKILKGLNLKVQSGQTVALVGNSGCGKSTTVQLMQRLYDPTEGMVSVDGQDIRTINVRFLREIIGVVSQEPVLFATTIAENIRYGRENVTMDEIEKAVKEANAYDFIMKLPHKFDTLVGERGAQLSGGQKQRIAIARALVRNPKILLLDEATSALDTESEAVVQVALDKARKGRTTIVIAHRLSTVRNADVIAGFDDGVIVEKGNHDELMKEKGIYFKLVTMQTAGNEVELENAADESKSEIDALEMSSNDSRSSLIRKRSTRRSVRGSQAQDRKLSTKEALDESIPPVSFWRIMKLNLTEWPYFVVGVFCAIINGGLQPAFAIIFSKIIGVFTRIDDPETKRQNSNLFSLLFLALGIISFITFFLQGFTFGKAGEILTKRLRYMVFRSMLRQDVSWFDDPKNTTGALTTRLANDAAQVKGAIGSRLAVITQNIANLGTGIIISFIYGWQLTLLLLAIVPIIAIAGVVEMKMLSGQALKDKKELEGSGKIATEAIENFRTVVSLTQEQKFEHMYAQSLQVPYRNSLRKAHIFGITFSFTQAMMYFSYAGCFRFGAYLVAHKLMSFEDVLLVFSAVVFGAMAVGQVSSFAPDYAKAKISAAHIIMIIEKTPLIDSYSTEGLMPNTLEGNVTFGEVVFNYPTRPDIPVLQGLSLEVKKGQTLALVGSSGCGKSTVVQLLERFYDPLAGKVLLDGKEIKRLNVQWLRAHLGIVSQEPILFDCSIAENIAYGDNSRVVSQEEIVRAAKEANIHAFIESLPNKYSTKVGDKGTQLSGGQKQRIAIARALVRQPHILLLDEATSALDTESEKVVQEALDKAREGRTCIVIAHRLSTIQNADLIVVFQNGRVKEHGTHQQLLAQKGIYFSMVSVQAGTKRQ

[19] = compounds altering viability of human ES cells (AID 493140; call rule not given here;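 note: cells exposed to compounds for four days before counting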); settings: human embryonic stem cell survival screen; stronger effect = higher value
[20] = compounds altering circadian rhythm period length – cell-based, LOPAC library, luminescence reporter (AID 2774; call rule not given here;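 note: values are relative to mean of DMSO wells on each plate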); settings: circadian reporter cells, at 7 µM, actives lie on both sides
[21] = test system: Hepatitis C virus NS3 helicase; experiment: blockers of NS3h binding to ssDNA – biochemical, fluorescence polarization, LOPAC1280 library, primary screen (AID 687035; in the data active = inhibition above about 37%); settings: Purified HCV NS3 helicase, Cy5-dT15 ssDNA binding fluorescence polarization; stronger effect = higher value; concentration not given here
[22] = compounds altering Cy5-DNA-NS3h complex signal – biochemical, LOPAC1280, artefact control for HCV NS3 helicase inhibitor project (AID 687037; call rule not given here); settings: Cy5-DNA-NS3h complex fluorescence interference counterscreen
[23] = stronger effect = lower value, cell number ratio, induced over uninduced
[24] = measured here: relative caspase fold change +Dox/-Dox
[25] = measured here: total cells with miR-34 induction, stronger effect = lower value
[26] = measured here: total cells without miR-34 induction
[27] = measured here: combination with BGB IC40, at 0.05 µM
[28] = measured here: with BGB IC20 combination, at 0.5 µM
[29] = measured here: with cisplatin IC20 combination, at 0.5 µM
[30] = measured here: combination with cisplatin, at 0.5 µM
[31] = measured here: combination with cisplatin, at 5 µM

COc1c(N2CC3CCCNC3C2)c(F)cc2c(=O)c(C(=O)O)cn(C3CC3)c12 (centres undefined)
fold change [1, 23]: 0.906 (inactive)
fold change [1, 24]: 1.2
cell count [1, 25]: 9060
cell count [1, 26]: 10000
z-score [2]: 0.965 (inactive)
inhibition ([3]; at 0.5 µM, stronger effect = higher value): 79.9% (inactive) and -20.5% (inactive)
inhibition ([3]; measured here: combination with BGB IC20, at 0.005 µM): -24.3% and -13.6%
inhibition ([3]; measured here: combination with BGB IC40, at 0.005 µM): -13.7% and -15.3%
inhibition [3, 27]: -23.7% and -12.1%
inhibition ([3]; measured here: combination with cisplatin, at 0.5 µM, stronger effect = higher value): 118% and -28.2%
inhibition ([3]; measured here: combination with cisplatin, at 5 µM, stronger effect = higher value): -54.4% and -21.2%
inhibition ([4]; BGB combo, at 5 µM): 16.5% and -16.1%
inhibition ([4]; at 0.5 µM): -17.5% (inactive) and 7.5% (inactive)
inhibition ([4]; cisplatin combo, at 5 µM): -9.22% and 17.7%
inhibition [4, 28]: -4.15% and 11.4%
inhibition [4, 29]: -25.5% and 15.3%
inhibition ([4]; single agent, at 5 µM): 17.2% and 9.26%
inhibition ([5]; BGB IC20 combo, at 0.005 µM): -0.325% and -11.1%
inhibition ([5]; BGB IC40 combo, at 0.005 µM): -5.95% and -17.1%
inhibition ([5]; BGB IC40 combo, at 0.05 µM): -19.5% and -21.1%
inhibition ([5]; at 0.5 µM): -10.7% (inactive) and -20.7% (inactive)
inhibition ([5]; cisplatin combo, at 0.05 µM): -23.8% and -21.1%
inhibition ([5]; cisplatin combo, at 0.5 µM): -1.29% and -29.2%
inhibition ([5]; cisplatin combo, at 5 µM): -29.8% and -8.73%
inhibition ([5]; measured here: 5 uM single agent, at 5 µM): -4.57% and 0.836%
inhibition ([6]; at 0.5 µM): -18.3% (inactive) and -14.3% (inactive)
inhibition [6, 27]: -0.314% and -2.89%
inhibition [6, 30]: -10.2% and 25.8%
inhibition [6, 31]: -57.1% and -57%
inhibition ([7]; at 0.5 µM): -1.92% (inactive) and -17.4% (inactive)
inhibition ([7]; measured here: with BGB IC20, at 0.5 µM): 0.476% and -45.2%
inhibition ([7]; measured here: with BGB IC20, at 5 µM): -14.2% and 1.64%
inhibition ([7]; measured here: with cisplatin IC20, at 0.5 µM): -4.9% and -17.9%
inhibition ([7]; measured here: with cisplatin IC20, at 5 µM): -35.3% and -0.109%
inhibition ([7]; single agent, at 5 µM): 12% and -3.92%
inhibition ([8]; at 0.5 µM): -38.5% (inactive) and -21% (inactive)
inhibition ([8]; measured here: combination with BGB at IC20, at 0.5 µM): -15.6% and -12.1%
inhibition ([8]; measured here: combination with cisplatin at IC20, at 0.5 µM): -75% and -24%
inhibition ([9]; at 0.5 µM): -1.44% (inactive) and -1.69% (inactive)
inhibition ([9]; measured here: combo with BGB at IC20, at 0.5 µM): -9.81% and -2.86%
inhibition ([9]; measured here: combo with cisplatin at IC20, at 0.5 µM): 5.04% and -2.25%
inhibition ([10]; at 0.5 µM): 0.61% (inactive) and 5% (inactive)
inhibition ([10]; measured here: inhibition with BGB combination, at 0.05 µM): -8.87% and -16%
inhibition ([10]; measured here: inhibition with cisplatin combination, at 0.05 µM): -17.8% and -13.4%
inhibition ([11]; at 0.5 µM): -15.9% (inactive) and -16.5% (inactive)
inhibition [11, 30]: -17.1% and -8.11%
inhibition [11, 31]: -13.1% and -7.1%
inhibition ([12]; at 0.5 µM): -3.8% (inactive) and -6.04% (inactive)
inhibition ([12]; measured here: BGB combination, at 0.5 µM): -11.6% and -4.26%
inhibition ([12]; measured here: BGB combination, at 5 µM): -20.6% and -9.9%
inhibition ([12]; measured here: cisplatin combination, at 0.5 µM): -1.34% and -15%
inhibition ([12]; measured here: cisplatin combination, at 5 µM): -28.3% and -11.1%
inhibition ([13]; BGB combination, concentration series, at 5 µM): 5.74% and 12.9%
inhibition ([13]; at 0.5 µM): -0.42% (inactive) and 3.8% (inactive)
inhibition ([13]; cisplatin combination, concentration series, at 5 µM): 1.62% and 11.9%
inhibition [14]: 9.7% (inactive) and 6.47% (inactive)
inhibition ([14]; measured here: combo with BGB IC20): 1.83% and 2.24%
inhibition ([14]; measured here: combo with cisplatin IC20): 4.24% and 3.81%
inhibition ([15]; at 0.5 µM): -19% (inactive) and -8.29% (inactive)
inhibition ([15]; cisplatin combination, at 0.5 µM): -46.7% and 7.45%
inhibition ([15]; cisplatin combination, at 5 µM): -18.8% and -23%
inhibition ([15]; measured here: BGB IC40 combination 0.05 uM, at 0.05 µM): -35.2% and -12.7%
inhibition ([15]; single agent, at 5 µM): -4.05% and -7.99%
inhibition ([16]; at 0.5 µM): -5.76% (inactive) and -15.1% (inactive)
inhibition ([16]; cisplatin combo, at 5 µM): -131% and -3.44%
inhibition ([16]; measured here: BGB IC40 combination, at 0.05 µM): 9.3% and -24.7%
inhibition [16, 30]: -0.114% and -16.6%
inhibition ([16]; single agent, at 5 µM): -15% and -12.8%
inhibition ([17]; at 0.5 µM): 10.4% (inactive) and -25.5% (inactive)
inhibition [17, 28]: 13% and -1.64%
inhibition [17, 29]: 7.59% and -37.4%
inhibition ([17]; single agent, at 0.05 µM): -39.6% and 17%
inhibition ([17]; single agent, at 5 µM): -7.8% and 21.6%

CC[C@@]1([C@@H]2O[C@@H]([C@H]3O[C@@](O)(CO)[C@H](C)C[C@@H]3C)C[C@@H]2C)CC[C@H]([C@]2(C)CC[C@]3(C[C@H](O)[C@@H](C)[C@@H]([C@@H](C)[C@@H](OC)C(C)C(=O)O)O3)O2)O1 (some centres undefined)
fluorescence slope change [18]: 168% (active)
survival [19]: 0.417 (inactive)
fold change [1, 23]: 1.05 (inactive)
fold change [1, 24]: 1.84
cell count [1, 25]: 1810
cell count [1, 26]: 1730

CCCCCC(O)c1cccc(OCc2ccc3ccccc3n2)c1 (centres undefined)
period change [20]: 0.015 h (inactive)
survival [19]: 78.8 (inactive)
inhibition [21]: 1% (inactive)
fluorescence ratio (interference) [22]: 0.9 (inactive)
fold change [1, 23]: 0.911 (inactive) and 0.978 (inactive)
fold change [1, 24]: 1.06 and 0.946
cell count [1, 25]: 5590 and 5690
cell count [1, 26]: 6140 and 5820

O=C1O/C(=C/Br)CCC1c1cccc2ccccc12 (centres undefined)
period change [20]: -0.24 h (inactive)
inhibition [21]: 0% (inactive)
fluorescence ratio (interference) [22]: 1 (inactive)
fold change [1, 23]: 0.964 (inactive)
fold change [1, 24]: 0.87
cell count [1, 25]: 4330
cell count [1, 26]: 4490
